Screening data from PubChem.
Compounds with a hit are over-represented: about 7.9% of the library has one in this group of screens.
HT1080 IDH1KD tx: qHTS for induction of synthetic lethality in tumor cells producing 2HG: qHTS for the HT-1080-IDH1KD cell line; Potency, µM (doses to about 46.1 µM), most hits filed as cytotoxic; HT-1080 IDH1 knockdown viability, ATP luminescence, 48 h; hit rate 2% among 360,000
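IDH1KD HT-1080 cells, 750/well, RPMI + 5% FBS; compound pinned after 2 h settling; 48 h, 37 °C; CellTiter-Glo luminescence; % activity normalised to DMSO and no-cell wells; curves fitted, classed by r2 and efficacy.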
MCF10A rereplic: A quantitative high throughput screen for small molecules that induce DNA re-replication in MCF 10a normal breast cells | MCF 10A DNA re-replication, Hoechst nuclear intensity, 48 h | Potency, µM (series often up to 46.1 µM), most hits filed as activators | hit rate 2.9% among 350,000; also: nearly all actives have a fitted effect of over 50% in size
KB-3-1 cytotox: qHTS assay for MDR1-selective chemotherapeutics: Primary screen using the parental adenocarcinoma cell KB-3-1; AID 1347075, 2019; KB-3-1 viability, CellTiter-Glo ATP luminescence, 72 h; Potency, µM (doses to about 46.1 µM), usual class: cytotoxic; hit rate 1.4% among 400,000; also: nearly all actives have a fitted effect of over 60% in size
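Cytotoxicity in the drug-sensitive parental line KB-3-1 was scored as loss of CellTiter-Glo luminescence following 72 h incubation with compound. Values come from curve fitting of normalized concentration-response data.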
KB-V1 cytotox: qHTS assay for MDR1-selective chemotherapeutics: Primary screen using the drug-selected MDR subline cells KB-V1. KB-V1 MDR cells viability, CellTiter-Glo, 72 h. Potency, µM (highest dose often 46.1 µM), hits mostly cytotoxic. hit rate 3.4% among 400,000; also: nearly all actives have a fitted effect of over 60% in size
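KB-V1 cells (P-gp-expressing MDR subline of KB-3-1) in phenol-red-free DMEM with 10% FBS were exposed to library compounds over a concentration series for 72 h at 37 degrees C. Viability read by CellTiter-Glo luminescence; concentration-effect curves fitted after normalization.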
HT1080NT lethal: qHTS for induction of synthetic lethality in tumor cells producing 2HG: qHTS for the HT-1080-NT fibrosarcoma cell line; AID 686970, 2013; HT-1080-NT fibrosarcoma viability, CellTiter-Glo ATP luminescence, 48 h; hit rate 1.6% among 360,000; Potency, µM (series often up to 46.1 µM), most hits filed as cytotoxic;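 also: NT is the 2HG producing partner of a matched IDH1 knockdown line; nearly all actives have a fitted effect of over 55% in size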
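HT-1080-NT; 750 cells/well; 5% FBS RPMI; 48 h compound, 37 degrees C; CellTiter-Glo luminescence; curve fitting and curve-class assignment.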
SW480 rereplic: A quantitative high throughput screen for small molecules that induce DNA re-replication in SW480 colon adenocarcinoma cells; Potency, µM (series often up to 46.1 µM), actives largely listed as activators; SW480 DNA re-replication, Hoechst DNA content imaging, 48 h; AID 624297, 2012; hit rate 1.8% among 340,000; also: nearly all actives have a fitted effect of over 55% in size
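250 cells/well; 23 nL cpd via pin tool; 48 hr, 37 C, 5% CO2; Hoechst 40 min; imager read of total nuclear intensity, ex 405/em 500-530 nm.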
Numbers stand for hits; 0 = inactive; ? = inconclusive; - = no result shown. Calls follow the shape of the dose curve; as a rule, active = well fitted curve in the direction sought with a large enough effect; inconclusive = small, poorly fitted or top-dose-only effect, or another doubt; inactive = no such curve, though single readings can be large; an effect the other way counts as inactive or inconclusive.

SMILES | HT1080 IDH1KD tx | MCF10A rereplic | KB-3-1 cytotox | KB-V1 cytotox | HT1080NT lethal | SW480 rereplic
COC(=O)/C=C/c1cc(F)ccc1S(=O)(=O)Nc1ccccc1 | - | - | 0 | ? | - | -
Cc1cc(NCCCn2ccnc2)n2nc(C)c(-c3ccccc3)c2n1 | ? | 0 | 0 | ? | ? | 0
CC1CCCCN1C(=O)c1cnn2c1NC(=C1CC1)C=C2C(F)F (stereo unspecified) | 0 | - | - | - | 0 | -
CN(C)CCCn1cnc2c(c1=N)C(c1ccccc1)c1ccc3ccccc3c1O2 (stereo unspecified) | ? | 18µM | 0 | 0 | ? | 0
COC(=O)Cn1c(=NC(=O)c2cc(-c3cccs3)nc3ccccc23)sc2cc(S(N)(=O)=O)ccc21 | ? | 7.3µM | 0 | ? | 0 | ?
Cc1ccsc1/C=N\Nc1cn[nH]c(=O)c1Cl | 0 | ? | 4.6µM | 2.6µM | 0 | 0
Cc1ccc2c(c1)C/C(=C/c1ccc(N(C)C)cc1)C2=O | - | - | 0 | 0 | - | -
C=C1C(=O)c2sccc2C(c2ccc(OC)c(OC)c2)C1COC(C)=O (stereo unspecified) | 2.31µM | 0 | ? | ? | 2.59µM | ?
Cc1cccc2cc3c(NC(=O)c4ccccn4)nn(C)c3nc12 | ? | 8.2µM | 0 | 0 | ? | ?
CCCCOc1ccccc1C1CC(=O)NC2=C1C(=O)CCC2 (stereo unspecified) | 1.6µM | 4.1µM | ? | ? | 2.3µM | ?
O=C(Nc1ccccc1)C1=C[C@@H](C2CC2)C[C@@H](OCCCCO)O1 | 0 | 0 | 0 | 7.3µM | 0 | 0
COc1ccccc1C(=O)NC(=O)COC(=O)CCS(=O)(=O)c1ccc(C)cc1 | 0 | 0 | 0 | 0 | 0 | 0
O=C(O)c1ccc(/C=C(\c2nc3ccccc3[nH]2)c2nc3ccccc3s2)cc1 | 18µM | ? | ? | 0 | ? | 12µM
Cc1cc(OCCOCCNCc2ccccc2)ccc1C(C)C | 0 | 0 | 0 | 0 | 0 | 0
COc1ccc(S(=O)(=O)N(CCc2ccccc2)CC(=O)N/N=C/c2ccc3c(c2)OCO3)cc1 | 0 | 0 | ? | 4.6µM | 0 | ?
COc1ccc(C(=O)Nn2c(SCC(=O)NC3CCCCC3)nc3ccccc3c2=O)cc1 | 0 | 0 | 0 | 18µM | ? | 0
C=CCNc1nc(N)c(C(=C(C#N)C#N)c2ccc(Br)cc2)s1 | ? | ? | ? | 18.4µM | 0 | 20.6µM
CC(=O)c1ccc(Nc2cc(C)nc3c(C)cc(C)cc23)cc1 | 8.2µM | ? | ? | ? | 9.2µM | 2.59µM
CCOC(=O)c1ccccc1NC(=O)CSc1nnc(CC)n2c1cc1occc12 | - | - | 0 | 0 | - | -
CCCCCCN1C[C@H](O)[C@@H](n2cc(-c3ccc(F)cc3)nn2)C[C@@H]1c1ccc(Cl)cc1 | 0 | - | 18µM | ? | 0 | -
Nc1c(C(=O)NCc2ccccc2)c2nc3ccccc3nc2n1CCCN1CCOCC1 | ? | 18µM | 0 | 0 | ? | 18µM
Cc1ccc(NC(=O)Cn2c(=O)oc3cc(S(=O)(=O)N4CCCCC4)ccc32)c(Cl)c1 | - | - | 0 | 0 | - | -
COc1ccc(C(=O)COc2ccc(C)cc2NC(C)=O)cc1 | 0 | 0 | 0 | ? | 0 | 0
O=c1c2ccccc2nc(SCc2cccc(F)c2)n1-c1cccc(S(=O)(=O)N2CCCC2)c1 | 0 | 0 | 0 | 3.3µM | 0 | 0
CC1Sc2ccc(S(=O)(=O)CCC(=O)N3CCc4ccccc43)cc2NC1=O (stereo unspecified) | 0 | 0 | 0 | 0 | 0 | 0
SMILES | HT1080 IDH1KD tx | MCF10A rereplic | KB-3-1 cytotox | KB-V1 cytotox | HT1080NT lethal | SW480 rereplic
Cc1c(C(=O)Nc2cccc([N+](=O)[O-])c2)csc1-c1ccccc1 | 0 | ? | 0 | 8.2µM | 0 | 0
CCn1c2ccccc2c2cc(NC(=O)CSc3nnc(-c4cccc(F)c4)o3)ccc21 | ? | 5.2µM | 7.3µM | 12µM | 13µM | ?
Cc1ccc(C(=O)Nc2nccc(-c3cccs3)n2)cc1 | 0 | 0 | 0 | 0 | 0 | 0
CCn1c2ccccc2c2cc(C#N)c(N)nc21 | 0 | ? | 0 | 0 | 0 | 0
COc1ccc2[nH]c(C)c(CCNC(=S)Nc3cc(C)cc(C)c3)c2c1 | 0 | 0 | 0 | 0 | 0 | ?
COc1ccc(C2=NN(c3ccc(C=O)cc3)C(c3ccccc3)C2)cc1 (stereo unspecified) | ? | ? | 0 | 0 | ? | ?
Cc1cc(-n2c(C)cc(C(=O)CSc3nnnn3-c3ccc(Cl)cc3)c2C)no1 | 0 | 6.5µM | 0 | 0 | 0 | 0
O=c1oc2c(CN3CCOCC3)c(O)ccc2cc1-c1ccccc1 | - | - | 0 | ? | - | -
Cc1nc(NC(=O)/C=C/c2ccccc2)sc1C(=O)Nc1ccc(Cl)cc1 | ? | 16.4µM | 0 | 0 | ? | ?
CCc1ccc(OCc2n[nH]c(=S)n2C(C)CCCC(C)C)cc1 (stereo unspecified) | 0 | 13µM | 0 | 0 | 0 | 0
O=C(CCCn1c(=S)[nH]c2cc3c(cc2c1=O)OCO3)N1CCN(c2ccccc2)CC1 | 0 | 0 | 0 | 0 | 0 | 0
CCN1CCN(C(=O)C2CCN(Cc3nc(-c4cccc(Cl)c4)oc3C)CC2)CC1 | 0 | 0 | 0 | 0 | 0 | 0
O=C1Nc2ccccc2Oc2cc([N+](=O)[O-])cc(Oc3ccccc3)c21 | 0 | ? | 0 | 0 | 0 | 0
CN(CC(=O)Nc1cccc(F)c1)C(=O)c1cc(-c2ccccc2)nc2ccccc12 | 0 | ? | 0 | ? | 0 | 0
CC(C)=CCOc1ccc([C@@H]2COc3c(ccc4c3C=CC(C)(C)O4)C2)c(O)c1 | ? | 20.6µM | ? | ? | ? | 0
Cc1[nH]c2ccccc2c1/C=N/n1cnnc1 | 0 | 0 | 0 | 0 | 0 | 0
CCCCCc1c(-c2cccc(Cl)c2)ncn1CCc1ccccc1OC | 0 | - | 0 | ? | 0 | -
CC1(C)Cc2c(C#N)c(N3CCN(C(=O)c4ccccc4)CC3)nc(-c3ccco3)c2CS1 | 0 | 13µM | ? | ? | 0 | 0
Cc1ccc(C)c(CNC(=O)c2ccc3c(c2)nc2n3CCCCC2)c1 | - | - | 0 | 0 | - | -
